# In the supplement of paper PMC8866396:
# Where a name gives a salt, the structure may show the parent alone. ± gives the standard deviation of the averaged measurements.
# System: IL-6-GFP PC-9GR
# Assay: cell viability (CCK-8 OD) relative to DMSO control (fraction of control); higher = more viable cells
# Conditions: compound concentration: 10 uM; treatment time: 48 h
# Procedure, shortened: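 PC-9 and PC-9GR lung cancer cells expressing lentiviral IL-6-GFP were plated at 3000 cells/well in 96-well plates and treated for 48 h with each library compound at a final 10 μM. Viability was determined by CCK-8 absorbance as a ratio of each well's optical density to the vehicle control well.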
row,Structure (SMILES),cell viability
1,Nc1nc(N)c2nc(-c3ccccc3)c(N)nc2n1 [Triamterene],0.591 ± 0.14
2,Nc1nc(CC(=O)Nc2ccc(CCNCC(O)c3ccccc3)cc2)cs1 (stereo not drawn) [Mirabegron],1.09 ± 0.19
3,Cc1c(Cl)cccc1Nc1ncccc1C(=O)O [Clonixin],0.814 ± 0.24
4,CCOc1ccccc1OCCNC(C)Cc1ccc(OC)c(S(N)(=O)=O)c1 (stereo not drawn) [Tamsulosin],1.37 ± 0.042
5,COc1cc2nccc(Oc3ccc(NC(=O)C4(C(=O)Nc5ccc(F)cc5)CC4)cc3)c2cc1OC,0.886 ± 0.23
6,CC(=O)OCC(=O)C1(O)CCC2C3CCC4=CC(=O)CCC4(C)C3C(=O)CC21C (stereo not drawn) [Cortisone acetate],1.29 ± 0.26
7,Cl.NC1=NCC2c3ccccc3Cc3ccccc3N12 (stereo not drawn) [Epinastine HCl],0.9943 ± 0.0026
8,CC(C)CC(NC(=O)CNC(=O)c1cc(Cl)ccc1Cl)B1OC(=O)CC(CC(=O)O)(C(=O)O)O1 (stereo not drawn) [Ixazomib Citrate (MLN9708)],0.316 ± 0.3
9,CC(=O)N1CC(O)CC1C(=O)O (stereo not drawn) [Oxaceprol],1.22 ± 0.15
10,O=c1[nH]c(=O)n(C2CC(O)C(CO)O2)cc1F (stereo not drawn) [Floxuridine],0.681 ± 0.02
11,Cl.c1ccc(CN(CC2=NCCN2)c2ccccc2)cc1 [Antazoline HCl],0.998 ± 0.082
12,COc1cc2c(Nc3ccc(Br)cc3F)ncnc2cc1OCC1CCN(C)CC1 [Vandetanib (ZD6474)],0.578 ± 0.024
13,CC(=O)Nc1ccc(OC(=O)c2ccccc2OC(C)=O)cc1 [Benorylate],1.54 ± 0.41
